Data from PubChem BioAssay AID651956 (Broad Institute, 2012).
Entries with a potency or affinity are not part of this list. Inconclusive results are not listed. Calls of active or inactive are those of the source.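 Rule for the calls: active = in every test run, a fitted half-maximal concentration for signal decrease at or below twice the highest tested concentration; inconclusive = runs disagree, flat 30 to 70% decrease, or poor fit; inactive = the rest.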

Assay: miR-122 activators in hepatoma reporter cells, dose response, cell-based, Huh7 psiCHECK-miR122, Renilla luciferase, cherry-picked (AID 651956);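 note: Renilla luciferase from a miR-122 sensor reporter so lower signal means miR-122 activation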
Settings: 48 h; series mostly up to 35 µM

outcome, inactive:
C/C=C/c1ccc([C@H]2[C@@H](CO)N(C(C)=O)[C@@H]2CN(C(=O)COC)C(C)C)cc1, COC(=O)C[C@@H]1CC[C@@H]2[C@@H](COc3ccc(NC(=O)c4cc(F)cc(F)c4)cc3C(=O)N2C)O1, Cc1ccc(Nc2c(-c3ccccn3)nc3cc(C)ccn23)cc1, CCc1nc2sc(C)c(C)c2c(=O)n1CCO, Fc1ccc(CN2CCN(c3ncnc4scc(-c5ccc(F)cc5)c34)CC2)cc1, C/C=C/c1ccc([C@H]2[C@@H](CO)N(Cc3ccccn3)[C@@H]2CNC(=O)CC)cc1, CC(=O)N1[C@H](CN(C(=O)c2ccc(F)cc2)C(C)C)[C@H](c2ccccc2)[C@@H]1CO, O=C(c1cccnc1)N1C[C@H]2[C@@H](c3ccccc31)[C@H](CO)N2C(=O)Nc1ccccc1, CCNC(=O)Nc1ccc2c(c1)C(=O)N(C)[C@H]1CC[C@H](CC(=O)NCc3ccccc3F)O[C@H]1CO2, C[C@H](CO)N1C[C@H](C)[C@@H](CN(C)Cc2ccc(C(F)(F)F)cc2)Oc2ccc(NS(=O)(=O)c3ccc(Cl)cc3)cc2CC1=O, O=C(c1ccco1)N1CCN(C2CC(=O)N(c3ccccc3)C2=O)CC1 (centres undefined), CN1C(=O)c2cc(NC(=O)C3CC3)ccc2OC[C@@H]2O[C@H](CC(=O)NCCN3CCCC3)CC[C@H]21, CCCNC(=O)N1[C@@H]2CN(C(=O)c3ccccc3)c3ccccc3[C@@H]2[C@@H]1CO, CCCCNC(=O)Nc1nnc(-c2ccc(OCC)cc2)o1, O=C(NC[C@@H]1[C@H](c2ccccc2)[C@@H](CO)N1Cc1cccnc1)c1ccccn1, CCNC(=O)C[C@@H]1CC[C@H]2[C@@H](COc3ccc(NC(=O)c4ccc(C(F)(F)F)cc4)cc3C(=O)N2C)O1, CCCNC(=O)C[C@@H]1CC[C@@H]2[C@H](COc3ccc(NC(=O)Nc4ccccc4F)cc3C(=O)N2C)O1, C=CCc1c(OC)ccc2ccc(=O)oc12, Cc1cccc(NC(=O)Nc2ccc3c(c2)C(=O)N(C)[C@H]2CC[C@@H](CC(=O)NCc4ccccc4Cl)O[C@H]2CO3)c1, C/C=C/c1ccc([C@H]2[C@@H](CO)N(C(=O)C3CC3)[C@H]2CNC(=O)NC(C)C)cc1, C/C=C/c1ccc([C@H]2[C@H](CO)N[C@H]2CN(C)S(=O)(=O)c2ccccc2)cc1, O=C(COc1ccccc1F)N1CCc2ccccc2C1, CCOC(=O)c1nc(C)n(-c2ccc(Cl)cc2Cl)n1, CN1C(=O)c2cc(NS(=O)(=O)c3cccc(F)c3)ccc2OC[C@H]2O[C@@H](CC(=O)NCCN3CCCCC3)CC[C@H]21, CC(C)C(=O)Nc1ccc2c(c1)C(=O)N(C)[C@H]1CC[C@H](CC(=O)Nc3cccc(F)c3)O[C@@H]1CO2, CN1C(=O)c2cc(NC(=O)c3ccccc3F)ccc2OC[C@H]2O[C@H](CC(=O)NCc3ccc4c(c3)OCO4)CC[C@@H]21, COc1cc(N)c(Cl)cc1NC(=O)c1ccccc1, CC(C)C(=O)Nc1ccc2c(c1)C(=O)N(C)[C@@H]1CC[C@H](CC(=O)N[C@H](C)c3ccccc3)O[C@@H]1CO2, CC(C)C(=O)Nc1ccc2c(c1)C(=O)N(C)[C@H]1CC[C@H](CC(=O)NCCc3ccccc3)O[C@H]1CO2, CC(=O)c1ccc(Nc2nc3ccc(C)cc3n3cnnc23)cc1, CCNC(=O)Nc1ccc2c(c1)C(=O)N(C)[C@H]1CC[C@H](CC(=O)Nc3ccccc3F)O[C@@H]1CO2, CN1CCN(C(=O)C[C@H]2CC[C@@H]3[C@H](COc4ccc(NC(=O)c5cccs5)cc4C(=O)N3C)O2)CC1, COCC(=O)Nc1ccc2c(c1)C(=O)N(C)[C@@H]1CC[C@@H](CC(=O)NC3CCCC3)O[C@@H]1CO2, NC(=O)c1csc(-c2ccncc2)n1, Cc1ccccc1NCN1C(=O)C2C3C=CC(C3)C2C1=O (centres undefined), N=c1c2c(-c3ccccc3)c(-c3ccccc3)n(Cc3ccccc3)c2ncn1CCCO, CC(=O)N(C)C[C@@H]1[C@@H](c2ccc(-c3cccc(C#N)c3)cc2)[C@H](CO)N1C(C)=O, CN1C(=O)c2cc(NS(=O)(=O)c3cccc(F)c3)ccc2OC[C@@H]2O[C@@H](CC(=O)NCCN3CCCCC3)CC[C@H]21, COc1ccc(-c2c(-c3ccccc3)c(C(=O)C(=O)NCCCN(C)C)n3ccc4cc(OC)c(OC)cc4c23)cc1OC
